Drawing on PubChem BioAssay (NCATS), this text covers Potency, outcome and activity change, negative = inhibition for 34 compounds.

Test [1] has as its target Rap guanine nucleotide exchange factor 3 (Homo sapiens) (UniProt O95398). Kind of test: Confirmatory qHTS for antagonist of cAMP-regulated guanine nucleotide exchange factor 3 (EPAC1) (AID 1645880). Also: nearly all actives have a fitted effect of over 55% in size. Also: potency is read from the fitted curve at half-maximal effect.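 As to activity, negative = inhibition: plate controls were DMSO only for no effect and full effect of the ATA control for full effect.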 The note with it: EPAC1 Rap1B-BODIPY-GDP exchange, fluorescence; activity, negative = inhibition: at 115 µM (top of the series). The procedure, abridged:
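Released BODIPY-GDP fluoresces less than Rap1-bound BODIPY-GDP; the signal is followed at 480/540 nm at 5-min intervals over 30 min, after 5 min at room temperature. Reactions contain 100 nM EPAC1, 250 nM RAP1B-BODIPY-GDP and 50 uM GDP; results are normalized to ATA and DMSO.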
In general terms: Quantitative high-throughput screening tests each substance at several concentrations.

Test [2] has the same target. Kind of test: Confirmatory qHTS for agonist of cAMP-regulated guanine nucleotide exchange factor 3 (EPAC1) (AID 1645881). Also: nearly all actives have a fitted effect of over 75% in size. Also: potency is read from the fitted curve at half-maximal effect.
Test [3] deals with Rap guanine nucleotide exchange factor 4 (Homo sapiens) (UniProt Q8WZA2). Kind of test: Confirmatory qHTS for antagonist of cAMP-regulated guanine nucleotide exchange factor 4 (EPAC2) (AID 1645885). Also: nearly all actives have a fitted effect of over 25% in size. Also: potency is read from the fitted curve at half-maximal effect. As to activity change, negative = inhibition: % is scaled to controls: 0 for no effect and ±100 for the full control effect.
Test [4] addresses Rap guanine nucleotide exchange factor 3 (Homo sapiens) (UniProt O95398). Kind of test: Counterscreen qHTS for antagonist of cAMP-regulated guanine nucleotide exchange factor 3 (EPAC1) (AID 1645888). Also: % of control where 0% means no effect. The essentials:
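Measured: fluorescence of BODIPY-GDP bound to Rap1B, which falls as exchange proceeds. Conditions include 50 uM competing GDP, 5 and 30 min reads, and a later cAMP challenge for antagonist detection.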

The target of test [5] is Cytochrome P450 3A4 (Homo sapiens) (UniProt P08684). Put plainly: qHTS Assay for Inhibitors and Substrates of Cytochrome P450 3A4 (AID 884). Also: potency is read from the fitted curve at half-maximal effect; nearly all actives have a fitted effect of over 50% in size. The procedure, abridged: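 Luminescent readout of luciferin produced by CYP3A4 (20 nM) dealkylation of Luciferin-PPXE, 25 uM (its KM). NADPH-driven reaction ran 60 min at RT after 10 min compound preincubation; data scaled to 57 uM ketoconazole as 100% inhibition.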

The target is the same in test [6]. Kind of test: qHTS Assay for Activators of Cytochrome P450 3A4 (AID 885). Also: nearly all actives have a fitted effect of over 65% in size. The procedure, abridged: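 Luminescent readout of luciferin formed from 25 uM Luciferin-PPXE (KM level) by 20 nM CYP3A4 in 200 mM KPO4, with 60 min NADPH-driven reaction at room temperature after 10 min compound exposure. Ketoconazole (57 uM) defined 100% inhibition.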
A short description of test [7]: Confirmation and Secondary Assay for Modulators of Hemoglobin Beta Chain Splicing at IVS2 654 locus (AID 910). Also: % of control where 0% means no effect. The procedure, abridged: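 HeLa cells stably carrying EGFP interrupted by mutant beta-globin IVS2-654 intron (CMV-driven) were treated with compound for 2 days at 37C; corrected splicing was scored as total peak GFP intensity per well (488 nm excitation, 500-520 nm emission).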

Test [8] is described as follows: Confirmation and Secondary Assay for Modulators of Hemoglobin Beta Chain Splicing at IVS2 705 locus (AID 930).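 Also: HeLa cells stably expressing the EGFP-705 splicing reporter; GFP fluorescence per well restored by corrected splicing of the IVS2-705 intron in EGFP; % of control where 0% means no effect.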 The procedure, abridged: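 HeLa cells stably carrying EGFP interrupted by mutant beta-globin intron 2 (IVS2-705) treated 2 days at 37C with compound; 500 nM antisense PNA as control. Correct splicing read as total peak GFP intensity per well by laser-scanning cytometry.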

Test [9] concerns the target Rap guanine nucleotide exchange factor 4 (Homo sapiens) (UniProt Q8WZA2). Put plainly: Confirmatory qHTS for agonist of cAMP-regulated guanine nucleotide exchange factor 4 (EPAC2) (AID 1645884).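 Also: nucleotide exchange releases bodipy-GDP from Rap1 and this lowers its fluorescence; % is scaled to controls: 0 for no effect and ±100 for the full control effect; nearly all actives have a fitted effect of over 65% in size.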

The structures appear in SMILES notation. A number with no mark means an inactive call. Inconclusive results are not listed. The source made the active and inactive calls. Calls follow the shape of the dose curve; as a rule, active = well fitted curve in the direction sought with a large enough effect; inconclusive = small, poorly fitted or top-dose-only effect, or another doubt; inactive = no such curve, though single readings can be large; an effect the other way counts as inactive or inconclusive.

Chain of Rap guanine nucleotide exchange factor 4 (Homo sapiens) (Q8WZA2 whole entry, looked up): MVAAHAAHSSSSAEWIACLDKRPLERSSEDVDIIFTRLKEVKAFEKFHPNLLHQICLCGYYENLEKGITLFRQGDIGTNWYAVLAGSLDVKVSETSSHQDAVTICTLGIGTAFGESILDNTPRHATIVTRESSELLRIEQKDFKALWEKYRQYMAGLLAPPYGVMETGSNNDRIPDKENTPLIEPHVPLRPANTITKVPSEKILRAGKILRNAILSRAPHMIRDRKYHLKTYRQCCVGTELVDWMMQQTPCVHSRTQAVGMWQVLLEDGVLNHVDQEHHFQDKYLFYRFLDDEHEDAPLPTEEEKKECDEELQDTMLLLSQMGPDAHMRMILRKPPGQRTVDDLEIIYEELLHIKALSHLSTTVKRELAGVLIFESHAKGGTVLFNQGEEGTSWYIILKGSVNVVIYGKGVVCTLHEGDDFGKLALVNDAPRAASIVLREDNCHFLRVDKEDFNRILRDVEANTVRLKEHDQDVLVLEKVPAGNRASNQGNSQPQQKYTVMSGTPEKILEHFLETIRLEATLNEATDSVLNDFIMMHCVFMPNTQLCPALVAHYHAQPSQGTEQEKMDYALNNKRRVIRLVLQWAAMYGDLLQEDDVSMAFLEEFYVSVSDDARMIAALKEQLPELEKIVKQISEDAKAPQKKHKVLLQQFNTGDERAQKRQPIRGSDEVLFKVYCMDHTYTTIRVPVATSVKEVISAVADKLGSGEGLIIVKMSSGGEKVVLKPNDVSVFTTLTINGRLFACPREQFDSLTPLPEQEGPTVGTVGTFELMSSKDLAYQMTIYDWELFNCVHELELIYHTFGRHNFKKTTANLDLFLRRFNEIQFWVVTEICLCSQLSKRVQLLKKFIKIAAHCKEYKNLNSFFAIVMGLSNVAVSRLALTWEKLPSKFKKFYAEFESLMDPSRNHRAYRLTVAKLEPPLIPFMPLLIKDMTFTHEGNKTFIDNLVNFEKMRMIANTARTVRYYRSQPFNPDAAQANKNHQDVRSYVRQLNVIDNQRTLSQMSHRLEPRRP
Chain of Rap guanine nucleotide exchange factor 3 (Homo sapiens) (O95398 whole entry, looked up): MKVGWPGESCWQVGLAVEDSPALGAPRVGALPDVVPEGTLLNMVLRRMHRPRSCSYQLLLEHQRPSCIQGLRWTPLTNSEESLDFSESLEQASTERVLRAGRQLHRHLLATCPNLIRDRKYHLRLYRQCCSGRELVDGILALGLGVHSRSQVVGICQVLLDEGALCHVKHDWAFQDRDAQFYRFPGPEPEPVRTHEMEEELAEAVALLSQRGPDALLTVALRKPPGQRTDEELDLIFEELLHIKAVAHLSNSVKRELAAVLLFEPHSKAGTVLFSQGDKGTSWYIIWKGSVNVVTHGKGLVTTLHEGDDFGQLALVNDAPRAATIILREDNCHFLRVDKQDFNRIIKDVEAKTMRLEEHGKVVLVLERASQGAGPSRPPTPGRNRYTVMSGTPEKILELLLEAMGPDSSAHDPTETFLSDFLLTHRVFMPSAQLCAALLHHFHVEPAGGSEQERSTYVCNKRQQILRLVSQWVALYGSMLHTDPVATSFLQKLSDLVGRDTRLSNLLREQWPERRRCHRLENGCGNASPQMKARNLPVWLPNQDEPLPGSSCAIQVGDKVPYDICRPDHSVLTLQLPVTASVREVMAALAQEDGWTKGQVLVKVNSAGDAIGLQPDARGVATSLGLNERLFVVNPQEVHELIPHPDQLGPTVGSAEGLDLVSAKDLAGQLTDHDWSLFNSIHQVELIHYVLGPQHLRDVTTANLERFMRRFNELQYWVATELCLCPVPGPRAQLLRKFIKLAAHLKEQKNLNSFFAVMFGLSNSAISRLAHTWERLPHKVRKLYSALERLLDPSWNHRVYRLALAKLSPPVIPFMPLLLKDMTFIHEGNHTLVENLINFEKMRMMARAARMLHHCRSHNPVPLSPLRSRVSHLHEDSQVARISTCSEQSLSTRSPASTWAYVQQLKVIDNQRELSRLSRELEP
Chain of Cytochrome P450 3A4 (Homo sapiens) (P08684 whole entry, looked up): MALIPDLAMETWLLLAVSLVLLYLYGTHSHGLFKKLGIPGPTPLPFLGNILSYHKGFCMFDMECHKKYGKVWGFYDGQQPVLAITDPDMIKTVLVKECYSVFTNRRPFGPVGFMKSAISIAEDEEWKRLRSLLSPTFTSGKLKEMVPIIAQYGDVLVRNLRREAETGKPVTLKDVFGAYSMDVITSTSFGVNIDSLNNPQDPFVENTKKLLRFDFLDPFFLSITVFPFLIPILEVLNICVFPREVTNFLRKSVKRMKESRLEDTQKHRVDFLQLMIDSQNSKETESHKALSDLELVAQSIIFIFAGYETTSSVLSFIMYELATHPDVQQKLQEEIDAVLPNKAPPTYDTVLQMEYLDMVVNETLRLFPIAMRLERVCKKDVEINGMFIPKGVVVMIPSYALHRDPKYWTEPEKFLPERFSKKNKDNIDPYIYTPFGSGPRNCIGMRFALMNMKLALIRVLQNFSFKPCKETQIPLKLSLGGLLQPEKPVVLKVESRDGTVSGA

For the compound `N#CC(C#N)=C1C=C2C=C(N3CCOCC3)CCC2CC1` (stereo not drawn), the Potency result in test [1] and in [4] was “inactive” each time. In addition, the results for the Potency in test [2] and in test [3] were 44.7 µM (active) and 37.9 µM (active), respectively.

As for `CCCCN(CCC#N)c1ccc(/C=C/c2ccnc3ccccc23)cc1`, the Potency entry in test [1], in [2] and in [3] was “inactive” in each case.

For `OC(c1ccc2ccccc2n1)c1c(Cl)cccc1Cl` (stereo not drawn), the Potency entry in test [1], in test [2], in test [3] and in [4] was “inactive” each time.

For `CCOc1ccccc1NC(=O)c1ccccc1-c1ccccc1`, the Potency result in test [1], in test [2] and in test [3] was “inactive” each time.

As to `Cc1ccc(C)c(NC(=O)N2CCN3CCCCC3C2)c1` (stereo not drawn), the Potency entry in test [1], in test [2], in test [3] and in test [4] was “inactive” throughout.

Consider `CCc1ccc(CNC(=O)Cn2nc(C)n3c(cc4cc(C)ccc43)c2=O)cc1`, for which the Potency result in [1], in [2] and in test [4] was “inactive” each time. The outcome in test [3] is “inactive [at 12.7 µM]”.

Turning to `C=Nc1ccc(/C=C/c2ccnc3ccccc23)cc1`, the Potency result in test [1], in test [2] and in test [3] was “inactive” in each case.

As for `Cc1ccc(S(=O)c2ccc([N+](=O)[O-])c3nonc23)cc1` (stereo not drawn), the Potency in test [1] is 23.9 µM (active). Besides, the Potency result in test [2], in test [3] and in test [4] was “inactive” each time.

Take `COc1ccc(Br)cc1CN(C)CC(=O)Nc1c(Cl)cccc1Cl`: the Potency entry in test [1], in test [2] and in test [4] was “inactive” in each case. Further, the Potency in [3] is 13.5 µM (active).

`Cc1cc(Br)cc(C=Nc2ccc(N3CCOCC3)cc2)c1O`: the Potency entry in test [1], in test [2], in test [3] and in test [4] was “inactive” each time.

Take `CC(NC(=O)c1ccc(Br)s1)c1ccncc1` (stereo not drawn): the Potency entry in test [1], in [2], in test [3] and in test [4] was “inactive” each time.

Turning to `O=C(N/N=C\c1c(O)ccc2ccccc12)c1ccc(S(=O)(=O)N2CCCCC2)cc1`, the Potency entry in [1] and in [3] was “inactive” in each case. The Potency in [2] is 44.7 µM (active). Besides, in [4], the activity change, negative = inhibition was -15.1% [at 30.8 µM].

Regarding `COc1ccccc1CN(C)CC(=O)Nc1ccc(Cl)cc1F`, the Potency entry in test [1], in [2], in test [3] and in [4] was “inactive” each time.

For `Cc1cccc(Cn2c(-c3cccs3)nc3ccccc32)c1`, the Potency entry in test [1], in test [2] and in test [3] was “inactive” throughout.

As to `Cc1cccc(CNC(=O)c2ccc(-c3nc(CS(=O)(=O)c4ccccc4)c(C)o3)cc2)c1`, the Potency entry in [1], in test [2], in [3] and in [4] was “inactive” each time.

`c1ccc(NN(Cc2ccccn2)c2ccccc2)cc1`: the Potency result in test [1], in [2], in test [3] and in [4] was “inactive” in each case.

Turning to `CCCCN(CCCC)c1ccc(/C=C/c2ccnc3ccccc23)cc1`, the Potency result in [1], in test [2] and in [3] was “inactive” each time.

For the compound `CCOc1ccc(NC(=O)CSc2nc(-c3cccc(Cl)c3)nc3c2Cc2c(CO)cnc(C)c2O3)cc1`, the Potency entry in [1], in test [2], in test [3] and in test [4] was “inactive” in each case.

On to `O=C(O)CSCC(=O)N(Cc1ccccc1)c1nc(-c2ccccc2)c(-c2ccccc2)s1`, for which the Potency in test [1] and in test [3] was 67.5 µM (active) throughout. Further, the Potency entry in test [2] and in test [4] was “inactive” in each case.

As for `O=S(=O)(Nc1ccccc1N1CCCCC1)c1cccs1`, the Potency entry in test [1], in [2] and in test [4] was “inactive” in each case. Also, the Potency in [3] was 19 µM (active).

For `COc1cc(C)c2c(=O)cc(-c3ccccc3)oc2c1`, the Potency in test [5] was 12.6 µM (active). Also, in test [6], the outcome was inactive. Moreover, the Potency result in test [7], in test [8], in test [1], in test [2] and in test [9] was “inactive” each time.

Regarding `CCCCCCn1c(=O)[nH]c2nc3cc(N)c(C)cc3nc2c1=O`, the Potency result in [1], in test [3] and in [4] was “inactive” throughout. In addition, the Potency in test [2] is 112 µM (active).

For `COCCOC(=O)c1c(-c2ccccc2)c(-c2ccccc2)nn(C)c1=O`, the Potency result in [1], in test [2], in test [3] and in test [4] was “inactive” each time.

Consider `OCCCCC#Cc1c(-c2ccsc2)sc2ccccc12`, for which the Potency result in test [1], in test [2], in test [3] and in test [4] was “inactive” each time.

`Cc1oc2cc(Br)c(O)c(Br)c2c1C(=O)c1ccccc1`: the Potency entry in test [1], in test [2], in test [3] and in [4] was “inactive” in each case.

With `COc1ccc(C(=O)c2oc3ccccc3c2NC(=O)c2cc(=O)c3ccc(C)cc3o2)cc1Cl`, the Potency entry in test [1], in test [2] and in [4] was “inactive” throughout. Besides, in test [3], the outcome is “inactive [at 12.7 µM]”.

For the compound `COc1ccc(C(=S)N2CCOCC2)cc1OC(=O)c1ccccc1Cl`, the Potency result in test [1], in [2] and in test [3] was “inactive” throughout.

On to `CC(=O)Oc1c2c(c3c(c1CC=C(C)C)O[C@@]14C(=CC5CC1C(C)(C)OC4(C/C=C(\C)C(=O)O)C5=O)C3=O)OC(C)(CCC=C(C)C)C=C2` (stereo partly drawn), for which the result in test [6] was inactive. The Potency result in test [7], in [8], in test [2] and in test [9] was “inactive” each time. The Potency in [1] is 55.9 µM (active).

Consider `Cc1cc2ccccn2c1C(=O)c1ccc(Cl)c([N+](=O)[O-])c1`, for which the Potency result in test [1], in test [2], in test [3] and in test [4] was “inactive” throughout.

Consider `COc1cc(/C=N/NC(=O)c2cc(O)cc(O)c2)ccc1OC(=O)c1ccccc1`, for which the values for the Potency in [1] and in test [3] were 33.8 µM (active) and 3.38 µM (active), respectively. For the same compound, the Potency result in [2] and in test [4] was “inactive” each time.

Regarding `O=C(CCn1c(=O)oc2ccccc21)N(Cc1ccccc1)c1ccccc1`, the Potency entry in [1], in test [2] and in test [3] was “inactive” throughout.

Regarding `Cc1nc2c(C(=O)NCCc3ccccc3)c[nH]n2c(=O)c1Cc1ccc(F)cc1Cl`, in test [1], the Potency is 84.9 µM (active). For the same compound, the Potency entry in test [2], in test [3] and in test [4] was “inactive” in each case.

On to `Cc1onc(-c2ccc3c(c2)OCO3)c1-c1ccc2[nH]ccc2c1`, for which the Potency entry in test [1], in test [2] and in test [3] was “inactive” throughout.

Take `O=C(Nc1ccccc1N1CCCCC1)C1=COCCO1`: the Potency result in [1], in test [2], in test [3] and in [4] was “inactive” throughout.
